Screens as filed in PubChem.
Shiga inhibitor: Shiga toxin inhibition; Vero cells, Shiga toxin protein synthesis inhibition reporter; inhibition, % at 38.7 µM; hit rate 9.2% among 290,000; in the data active = inhibition mostly above about 28%, no sharp cut-off; inactive = mostly below about 43%; also: 0% is about no effect
CHX counter: counter-screen hit for Shiga toxin inhibitors, cycloheximide; cell reporter, cycloheximide protein synthesis inhibition counterscreen; max response, %; hit rate 12% among 300,000; AID 2314; in the data active = max response mostly above about 13%, no sharp cut-off; inactive = mostly below about 14%; also: read at 38.3 µM for the half of the compounds with a filed dose; 0% is about no effect
NS1 inh: inhibitors of influenza NS1 protein function. hit rate 0.4% among 270,000. AID 2326. Potency, µM (top dose mostly 46.1 µM), for inactives: at the highest dose activity, positive = more growth; also: potency is read from the fitted curve at half-maximal effect; actives are rising curves; nearly all actives have a fitted effect of over 50% in size
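Read-out: OD600 growth recovery of NS1-expressing budding yeast. Cells grown overnight at 30C in -URA glucose medium, washed, resuspended and diluted 1:100 in 2% galactose assay medium, pH 6.0. Same strain lacking NS1 served as positive control.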
SARS PLpro yeast-1: blocks SARS-CoV papain-like protease in a yeast assay. Potency, µM (highest dose often 32.9 µM), for the others: top-dose activity, positive = growth rescue, actives largely listed as activators. hit rate 0.19% among 330,000. S. cerevisiae expressing SARS-CoV PLpro, growth rescue; also: potency is read from the fitted curve at half-maximal effect; 0% is about no effect; nearly all actives have a fitted effect of over 55% in size
SARS PLpro yeast-2: Inhibits SARS-CoV PLP in yeast, hit validation; shares compounds with SARS PLpro yeast-1; yeast expressing SARS-CoV PLpro, growth phenotype rescue; calls only; hit rate 19% among 1,000; AID 652038; call rule not given here
* hit, by the source's call; i = inactive; u = inconclusive; x = no result shown; + = active, no number. An excerpt weighted towards active compounds, which were near 12% of everything screened. Unless noted, calls follow the shape of the full dose curve.

SMILES	Shiga inhibitor	CHX counter	NS1 inh	SARS PLpro yeast-1	SARS PLpro yeast-2
Cc1cccc(OCCSc2nnc(-c3ccoc3C)n2C)c1	35.0	5.1	1.9%	3.8%	x
CC1=NN(c2nc(-c3ccc(F)cc3)cs2)C(=O)C1	-15.2	-1.2	12.6%	2.3%	x
COc1cc(C(=O)Nc2nnc(SCC(=O)NCC3CCCO3)s2)cc(OC)c1OC (centres undefined)	23.8	2.4	8.5%	4.47µM*	i
COc1cccc(CNC(=O)c2ccc(CS(=O)(=O)Cc3ccccc3C)o2)c1	14.8	8.1	-22.4%	u	i
COc1ccc(/C=N/NC(=O)CN(CCc2ccccc2)S(=O)(=O)c2ccc(NC(C)=O)cc2)cc1OC	-5.9	-3.4	12.7%	3.55µM*	i
CSc1nc2c(c(=O)[nH]1)C(c1cccc(Cl)c1)CC(=O)N2 (centres undefined)	-12.2	1.3	x	-1.4%	x
CCOC(=O)c1c(NC(=S)Nc2cccc(C)c2)sc2c1CC(C)(C)SC2	-6.8	1.5	23.1%	2.7%	x
C/C(=N\NC(=S)NC1CCCCC1)c1ccc(C#N)cc1	1.2	-4.3	11.1%	15.8µM*	+
COc1ccc(NC(=O)CN2C(=O)CC(C)S(=O)(=O)c3ccccc32)cc1 (centres undefined)	16.1	13.3	12.1%	0.9%	x
CCCCCC(C)NC(=O)c1ccoc1C (centres undefined)	15.6	7.7	-26.9%	x	i
CCOC(=O)CNC(=O)CN1C(=O)CC(c2ccccc2)S(=O)(=O)c2ccccc21 (centres undefined)	20.2	3.1	x	1.3%	x
CC(C)c1c(O)nc(SCC(=O)Nc2ccc3c(c2)CCC3)[nH]c1=O	-3.0	-2.3	-3.1%	x	x
Cc1cccc(NC(=O)COC(=O)CNC(=O)C2CCCCC2)c1	2.4	8.6	1.9%	u	i
CCOc1ccccc1CNC(=O)CCNC(=O)Cn1ccc2ccccc2c1=O	-15.4	-0.6	2.8%	u	i
COc1ccc(S(=O)(=O)N(CCc2ccccc2)CC(=O)O)cc1Cl	-21.4	-1.3	-6.0%	u	i
CC1CCC(=O)N(CCC#N)CC1 (centres undefined)	-4.6	-1.5	-0.2%	9.5%	x
Oc1ccc(CNc2ccc(C(F)(F)F)cc2Cl)c2cccnc12	x	x	x	-1.5%	x
O=C(CSCc1cccc(Br)c1)NC1CC1	12.1	9.7	19.8%	u	i
CC(C)Cn1c(SCC(=O)N(C)c2c(N)n(Cc3ccccc3)c(=O)[nH]c2=O)nc2ccccc21	x	x	x	-3.3%	x
COc1ccc(C(=O)COC(=O)C2CC3CCCC(C2)C3=O)cc1Br (centres undefined)	x	x	x	u	i
Cc1[nH]n(-c2ccccc2)c(=O)c1Sc1ccc(Cl)cc1	-6.7	1.6	-47.0%	-53.9%	x
C=CC(=O)NC(NC(=O)C=C)c1ccccc1F	12.1	-1.1	-1.5%	-0.1%	x
O=c1c2ccccc2ncn1CCCSc1ccccc1	23.6	9.6*	-43.7%	u	i
Cc1ccc(C2CC2C(=O)NNC(=S)Nc2cccc(C)c2)cc1 (centres undefined)	11.9	-1.9	-25.4%	10µM*	i
O=C(N/N=C/c1c(O)n(C2CC2)c(=S)[nH]c1=O)c1ccccc1O	25.9	25.4*	15.7%	12.6µM*	i
SMILES	Shiga inhibitor	CHX counter	NS1 inh	SARS PLpro yeast-1	SARS PLpro yeast-2
COc1ccc(N2CCN(C3CCCN(C(=O)C4=C(C)OCCO4)C3)CC2)cc1 (centres undefined)	-5.2	-0.6	4.7%	u	i
C=CCN(CC=C)CCCOc1ccc(Br)cc1Cl	5.3	15.6	7.2%	1.5%	x
Nc1ccc(N2CCOCC2)cc1C(F)(F)F	-33.7	-3.0	1.6%	-0.3%	x
COc1ccc(CCNC(=O)C(=O)NCC2OCCN2S(=O)(=O)c2ccccc2)cc1OC (centres undefined)	-7.9	-1.8	5.1%	11.2µM*	i
Cc1ccc(NC(=O)CN2C(=O)C3CC=CCC3C2=O)cc1S(=O)(=O)N1CCOCC1 (centres undefined)	1.8	5.7	x	-2.9%	x
COc1ccc(N(CN2C(=O)c3ccccc3C2=O)C(=O)COc2ccc(Cl)cc2Cl)cc1	-2.5	-0.3	-13.7%	12.6µM*	i
COc1cccc(/C=N/NC(=O)CCc2ccccc2)c1	-9.0	10.5	-7.1%	-3.6%	x
COc1cccc(NC(=O)Nc2cc(Cl)ccc2C)c1	21.8	2.4	x	-1.2%	x
Cc1ccc(S(=O)(=O)COCCN2CCN(S(=O)(=O)c3ccc(C)cc3)CCC2=O)cc1	3.7	-4.4	x	x	x
Cc1cccc(NC(=S)NC2CCCC2)c1	19.2	8.7	9.8%	u	+
Cc1ccc(-n2c(-c3ccccc3)nnc2-c2cccs2)cc1	-3.4	9.7	-2.4%	-3.5%	x
